Test: growth modulation of vineyard yeast isolate – strain RM11-1a, OD600, basal, 24 h, primary screen (AID 1177);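 note: cultures grown under basal conditions with no added stressor; test concentration not given here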
Conditions: S. cerevisiae RM11-1a growth, OD600, 24 h; higher = more signal, called active from +8 up or from −8 down

z-score, inactive:
COc1cc(OC)c(C(O)C2C=CC3C(=O)NC(=O)C3N2Nc2ccccn2)cc1Br (stereo unspecified) 0.666, C=CCNC(=O)[C@@H]1[C@H]2C(=O)O[C@H](c3ccccc3)[C@H](c3ccccc3)N2[C@H](c2ccc(OCCO)cc2)[C@@]12C(=O)N(C(=O)OCCOC)c1ccc(C#CCC(C(=O)OC)C(=O)OC)cc12 1.61, COC(=O)c1c(CC[C@@H](CO)NC(=O)NCCc2c[nH]c3ccccc23)oc(C(=O)Cc2ccccc2)c1C(=O)OC -0.731, O=C(O)[C@H](Cc1ccccc1)n1cc(-c2ccccc2)nn1 -0.14, CC(C)NC(=O)[C@@]1(Cc2ccccc2I)c2ccccc2C(=O)N(Cc2ccccc2Cl)[C@H]1c1ccc(CO)cc1 0.818, CC(C)=CCCC(C)=CC(O)C1C=CC2C(=O)N(c3ccccc3)C(=O)C2N1Nc1ccc(C(C)C)cc1 (stereo unspecified) 1.47, [N-]=[N+]=NCc1ccccc1[C@H]1OC(c2ccc(OCCCO)cc2)=N[C@@]1(Cc1ccccc1)C(=O)N1CCCCC1 -0.923, CC(C)N1CC=CC23O[C@@H]4C=CCOC(=O)[C@@H]4[C@H]2C(=O)N(CCCCCO)[C@@H]3C1=O (stereo partly specified) -1.06, CCOC(=O)[C@H]1C/C=C/C[C@H](C(=O)OCC)C(=O)O[C@H]2[C@@H](OC)O[C@H](CO)[C@@H](OC(=O)c3ccc(Br)cc3)[C@@H]2OC1=O 0.807, O=C(O)[C@H]1C[C@H]2C(=O)N3CCC[C@H]3C(=O)N2[C@H]1c1ccc(O)cc1 0.208, [N-]=[N+]=Nc1ccccc1C[C@@]1(C(=O)N2CCCCC2)N=C(c2ccc(OCCCO)cc2)O[C@@H]1c1ccccc1N=[N+]=[N-] 1.48, CCOC(=O)C1=CC[C@@H](c2ccccc2)N(S(=O)(=O)c2ccc(C)cc2)[C@H]1c1ccc(CC)cc1 1.25, O=C1[C@H]2C=C(Br)[C@H](C[C@@H]2OCCCCCCO)[C@@]12CO2 0.414, COc1cc2c(cc1O)C(c1cccs1)N(Cc1ccc([N+](=O)[O-])o1)CC2 (stereo unspecified) -1.14, CCCNC(=O)[C@@]1(Sc2ccc(C)cc2)CC(=O)N(Cc2ccccc2C(F)(F)F)[C@@H]1c1ccc(CO)cc1I -1.68, O=C1OCCC=C[C@H]2OC34C=CCN(Cn5nnc6ccccc65)C(=O)[C@H]3N(CCO)C(=O)[C@@H]4C12 (stereo partly specified) -0.18, C=CCNC(=O)[C@@H]1[C@H]2C(=O)O[C@H](c3ccccc3)[C@H](c3ccccc3)N2[C@H](c2ccc(OCCO)cc2)[C@@]12C(=O)N(C(=O)OCCOC)c1ccc(C#CCNC(N)=O)cc12 2.78, CCCC1(C(=O)OC)C=C2C(=C(c3ccccc3)C(=O)C2C)CN1 (stereo unspecified) -0.0834, O=C1O[C@@H](c2ccccc2)[C@@H](c2ccccc2)N2[C@@H](c3ccc(OCCO)cc3)[C@]3(C(=O)Nc4ccc(C#CCCO)cc43)[C@@H](C(=O)NC[C@H](O)c3ccccc3)[C@H]12 2.97, COc1ccc(CCNC(=O)[C@@]2(c3ccc([N+](=O)[O-])cc3)CC(=O)N(CC34CC5CC(CC(C5)C3)C4)[C@@H]2c2ccc(CO)cc2I)cc1 0.437, COc1ccc([C@H]2C[C@H]3C(Br)=C[C@@]2(CO)C(=O)[C@]32CO2)cc1 -0.121, O=C(NC1CC1)[C@@H]1c2ccccc2C(=O)N(Cc2cc(F)cc(C(F)(F)F)c2)[C@H]1c1ccc(CO)cc1 -0.953, COC(=O)[C@@]1(Cc2ccc(OC)cc2)[C@H]2c3cc(C(=O)N4CCCC4)n(CCCNc4ncc(C(F)(F)F)cc4Cl)c3C[C@H]2CN1C(=O)c1ccccc1 0.398, CO[C@H]1O[C@H](CO)[C@@H](OC(=O)Nc2ccc(Oc3ccccc3)cc2)[C@H](OC(=O)Nc2ccc3c(c2)OCO3)[C@@H]1OC(=O)Nc1ccc2c(c1)OCO2 2.65, C=C(CCCC)/C(=C/C[C@H](OC(C)=O)c1ccccc1OCCO)c1cnc2ccccc2c1 1.15, CC(C)(C)OC(=O)CC[C@@]1(C(=O)N2CCCCC2)N=C(c2ccc(OCCCO)cc2)O[C@@H]1c1ccccc1 0.262, O=C(CS)NCCCCCNC(=O)[C@@H]1C[C@@H]2C(=O)NCC(=O)N2[C@@H]1c1ccc(O)cc1 -0.0231, CCCCN1CC=CC23O[C@@H]4/C=C\CCCOC(=O)C4[C@H]2C(=O)N(CCCCCO)[C@@H]3C1=O (stereo partly specified) -1.06, COc1ccc(C(=O)Nc2cccc(CN3C(=O)[C@]4(O[C@H](CCn5cc(CCO)nn5)[C@@H]([Si](C)(C)c5ccc(OC)cc5)[C@@H]4C)c4ccccc43)c2)cc1 4, Cc1ccc(S[C@]2(C(=O)NCC(C)C)CC(=O)N(Cc3cc(C(F)(F)F)cc(C(F)(F)F)c3)[C@@H]2c2ccc(CO)cc2)cc1 -0.622, [N-]=[N+]=NCc1ccccc1[C@@H]1OC(c2ccc(OCCCO)cc2)=N[C@]1(CCS(=O)(=O)c1ccccc1)C(=O)N1CCOCC1 0.821, CS(=O)(=O)CCOC(=O)C1=CC(CCCO)=CC(C2CC2)N(Cc2cc3c(cc2Br)OCO3)C=C1C(=O)OCCS(C)(=O)=O (stereo unspecified) 0.37, C=CC[C@]12N=C(c3ccc(OCCCO)cc3)O[C@H]1c1ccccc1N(CCS(=O)(=O)c1ccccc1)C2=O 1.05, CC1CC/C=C\[C@H]2OC34C=CCN(Cn5nnc6ccccc65)C(=O)[C@H]3N(CCCCCO)C(=O)[C@@H]4C2C(=O)O1 (stereo partly specified) 0.0538, C#CCN(C/C=C/c1ccccc1)[C@H](CO)c1ccccc1 -1.31, O=C1N(CCS(=O)(=O)c2ccccc2)c2ccccc2[C@@H]2OC(c3ccc(OCCCO)cc3)=N[C@]12Cc1ccccc1 0.289
